Among the data in ChEMBL document CHEMBL3988442, “University of Dundee, Small-Polar-MMV Screening Library” (2021) are Percent Effect values, retold here.

Structures are written as SMILES.

Assay [1] deals with T1, Aspartate--tRNA(Asp/Asn) ligase (Mycobacterium tuberculosis (strain ATCC 25618 / H37Rv)) (UniProt P9WFW3).
T1 sequence (whole entry): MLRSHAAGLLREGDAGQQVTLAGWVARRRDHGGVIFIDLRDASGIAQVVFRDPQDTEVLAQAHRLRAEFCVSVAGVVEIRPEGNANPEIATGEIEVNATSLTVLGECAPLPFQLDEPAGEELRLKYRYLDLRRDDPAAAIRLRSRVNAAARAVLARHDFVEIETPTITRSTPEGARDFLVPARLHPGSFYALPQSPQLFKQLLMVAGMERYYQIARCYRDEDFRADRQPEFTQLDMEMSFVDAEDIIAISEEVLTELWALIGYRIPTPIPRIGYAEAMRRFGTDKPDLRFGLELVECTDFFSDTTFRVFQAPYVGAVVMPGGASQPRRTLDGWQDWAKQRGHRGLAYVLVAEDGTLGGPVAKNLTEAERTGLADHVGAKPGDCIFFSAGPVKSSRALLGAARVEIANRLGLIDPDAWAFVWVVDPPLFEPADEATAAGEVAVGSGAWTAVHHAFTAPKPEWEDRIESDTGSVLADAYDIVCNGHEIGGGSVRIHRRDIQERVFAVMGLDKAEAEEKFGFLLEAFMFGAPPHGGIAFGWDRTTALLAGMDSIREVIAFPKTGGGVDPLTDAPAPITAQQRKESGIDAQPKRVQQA
Description: Assay for Asp RNA synthetase-1 from Mycobacterium tuberculosis. The class given is functional. On the set-up: scale not given: direction of the effect not stated beside the values. Particulars: 30 µM.

For assay [2], the target named is Shiga toxin 2 (Escherichia coli O157:H7) (UniProt P09385+P09386). Description: E. coli 0.157:H7 Shiga Toxin SOP - stx2 screening assay. The class given is functional. On the set-up: scale not given: direction of the effect not stated beside the values. Particulars: 30 µM.

Take `CC(=O)N(C)c1nc(CN2CCOC(Cn3cc(C)cn3)C2)cs1` (configuration not stated): the Percent Effect is -3.86% in assay [1] and -9.15% in assay [2].

`CCCN1CCN(C(=O)C(C)n2cc(Br)cn2)CC1` (configuration not stated): the Percent Effect is 5.74% in assay [1] and -31.6% in assay [2].

Consider `Cc1oncc1C(=O)NCc1cc(=O)n2c(n1)CN(C)CCC2`, for which the Percent Effect in assay [1] was 16%; in assay [2], -2%.

Turning to `Cc1ccc(C)c(C(C(=O)O)N2CCCN(Cc3ccccn3)CC2)c1` (configuration not stated), the Percent Effect is -3.28% in assay [1] and 2.34% in assay [2].

In the case of `Cc1cc(C)n(C2CCCN(C(=O)c3ccc(F)cc3F)C2)n1` (configuration not stated), the Percent Effect was 7.84% in assay [1] and -0.315% in assay [2].

Take `Cc1csc(CNC(=O)NC2CCN(c3ncccn3)CC2)n1`: the Percent Effect in assay [1] is 2.39%; in assay [2], -1.46%.

On to `OC(CN1CCN(c2ncccn2)CC1)c1cccc(F)c1` (configuration not stated), for which the results for the Percent Effect in assay [1] and in assay [2] were -3.26% and -4.85%, respectively.

On to `Cn1ccc(C(=O)NC2CCC23CCN(Cc2cccnc2)CC3)c1` (configuration not stated), for which the Percent Effect was 0.843% in assay [1] and -5.95% in assay [2].

`COc1cc(CNCc2c(C(C)C)nn(C)c2N(C)C)ccn1`: the Percent Effect turned out to be 0.522% in assay [1] and 22.2% in assay [2].

Regarding `CCC1CN(CC(=O)Nc2sccc2C#N)CCO1` (configuration not stated), the Percent Effect in assay [1] is -2.46%; in assay [2] it was 32.6%.

For the molecule `CN(C)C[C@H]1OC[C@@H]2CCN(C(=O)c3cccn3C)C[C@@H]21`, the Percent Effect in assay [1] is 0.607%; in assay [2] it was -9.5%.

Consider `Cc1nc(N2CCN(C(=O)c3ccsc3)CC2)c2cnn(C)c2n1`, for which the Percent Effect in assay [1] came to 5.51%; in assay [2] it was 0.569%.

Take `CCN(CC)C(=O)c1ccn(COc2ccccc2)n1`: the Percent Effect in assay [1] was -2.64%; in assay [2], 4.36%.

On to `COc1ccc(Br)c(C(=O)N2CCC(c3n[nH]c(C4CC4)n3)CC2)c1`, for which the Percent Effect in assay [1] is 0.422%; in assay [2], -39.5%.

For the molecule `CN(Cc1ccco1)C(=O)[C@H]1CSCN1C(=O)OC(C)(C)C`, the Percent Effect is -1.74% in assay [1] and 10.2% in assay [2].

As to `CS(=O)(=O)NCCCNC(=O)c1cccnc1O`, the Percent Effect in assay [1] is 5.28%; in assay [2], -16.3%.

`Cc1nc(CN2C(=O)C[C@H]3[C@H]2CCN3C2CCOCC2)cs1`: the Percent Effect was -3.97% in assay [1] and 9.23% in assay [2].

Regarding `Cc1cnc2n1CCN(C)C21CCN(C(=O)CC(C)C)CC1`, the results for the Percent Effect in assay [1] and in assay [2] were -4.25% and -6.62%, respectively.

Turning to `CCc1nc(COc2ccc(OCc3cnn(C)c3)cc2)no1`, the values for the Percent Effect in assay [1] and in assay [2] were 0.524% and -31%, respectively.

With `CC(=O)N1N=C(c2ccccc2)OC1C(=O)NCCC1=CCCCC1` (configuration not stated), the Percent Effect in assay [1] amounted to 0.28%; in assay [2], 22.5%.

As to `CCc1nc(C2CCCN2C(=O)CCCn2cccn2)no1` (configuration not stated), the Percent Effect in assay [1] was -0.232%; in assay [2], -5.5%.

As to `Cc1noc(C)c1-c1cccc(CC2CCN(C(=O)c3cc[nH]n3)C2)n1` (configuration not stated), the values for the Percent Effect in assay [1] and in assay [2] were -1.22% and 4.37%, respectively.

As for `CN(C(=O)Cn1nc(-c2ccc(F)cc2)oc1=O)C1CCS(=O)(=O)C1` (configuration not stated), the Percent Effect in assay [1] is 4.6%; in assay [2], -7.66%.

`Cn1cc(S(=O)(=O)N2CCCC2CC(=O)c2cccs2)cn1` (configuration not stated): the figures for the Percent Effect in assay [1] and in assay [2] were 1.01% and -9.63%, respectively.

As to `c1cnc(N2CCC3(COCc4cnc(-c5cccnc5)nc43)C2)nc1` (configuration not stated), the Percent Effect in assay [1] is 2.15%; in assay [2], -3.56%.

For the molecule `CN(Cc1ncc(-c2ccccc2)o1)CC1CCCN1c1cccnn1` (configuration not stated), the results for the Percent Effect in assay [1] and in assay [2] were 0.259% and 5.15%, respectively.

As for `COc1cc(CNCc2ccc(C(C)O)cc2)cc2c1OCO2` (configuration not stated), the Percent Effect is -6.24% in assay [1] and -48% in assay [2].

Regarding `O=C1CC(N(C(=O)c2ccc3c(c2)CCC3)C2CC2)C(=O)N1` (configuration not stated), the Percent Effect in assay [1] was determined as 0.714%; in assay [2], 6.53%.

Take `Cc1noc(C(C)C)c1C(=O)N1CCCN(Cc2cscn2)CC1`: the values for the Percent Effect in assay [1] and in assay [2] were -4.35% and -6.33%, respectively.

Consider `O=C1CC(N(C(=O)c2ccc3[nH]c4c(c3c2)CCCC4)C2CC2)C(=O)N1` (configuration not stated), for which the results for the Percent Effect in assay [1] and in assay [2] were 1.2% and -28.8%, respectively.

Turning to `O=C(NCCCNC(=O)c1cccc(O)c1)NCc1ccccc1F`, the Percent Effect in assay [1] is -5.63%; in assay [2], -41.9%.

Regarding `Cn1ccnc1CN1CCN(CC(O)c2ccc(F)c(F)c2)CC1` (configuration not stated), the Percent Effect in assay [1] was 1.33%; in assay [2], -1.4%.

As for `CC(C)c1nnc2n1CCN(C(=O)c1cccc(C(F)(F)F)c1)C2`, the results for the Percent Effect in assay [1] and in assay [2] were 0.896% and -0.987%, respectively.

On to `O=C(NS(=O)(=O)c1cc(Cl)sc1Cl)c1cccc2c1OCCO2`, for which the values for the Percent Effect in assay [1] and in assay [2] were 1.84% and -6.84%, respectively.

As for `CC(C(=O)N1CCc2ccccc2C1)n1cc(Br)cn1` (configuration not stated), the values for the Percent Effect in assay [1] and in assay [2] were 2.59% and -59.4%, respectively.

For `COc1ccc(NC(=O)C2CCOC2)c(N2CCN(C(C)=O)CC2)n1` (configuration not stated), the Percent Effect is 1.42% in assay [1] and -6.14% in assay [2].

As for `CC(=O)c1c(F)cccc1N1CCC(CS(N)(=O)=O)CC1`, the Percent Effect was -3.49% in assay [1] and -2.68% in assay [2].

As for `O=C(c1ccc(Br)o1)N1CCCC(n2cncn2)C1` (configuration not stated), the Percent Effect in assay [1] was 5.01%; in assay [2], -10.4%.

Consider `CCc1ccccc1NC(=O)N1CCn2cnc(COC)c2C1`, for which the Percent Effect was -3.09% in assay [1] and 6.27% in assay [2].

In the case of `CC(Cn1cccn1)NC(=O)Nc1nccs1` (configuration not stated), the Percent Effect in assay [1] was -0.364%; in assay [2] it was 2.8%.

Turning to `Cc1cccc(CC(=O)NCCCOC(C)C)c1`, the figures for the Percent Effect in assay [1] and in assay [2] were -4.16% and -10.2%, respectively.

Regarding `Cc1ncsc1C(=O)NCCn1nc(C2CCNC2)c2cccnc21` (configuration not stated), the results for the Percent Effect in assay [1] and in assay [2] were -3.63% and -7%, respectively.

As to `CNC(=O)[C@H]1C[C@H]2OCC[C@H]2N(Cc2cccc3ccccc23)C1`, the figures for the Percent Effect in assay [1] and in assay [2] were 0.598% and -15.6%, respectively.

`CC(C)(C)C(=O)NCCc1ccn(-c2ccccc2)n1`: the Percent Effect in assay [1] was -7.82%; in assay [2], -32.2%.

`CCOc1ccc(Cl)c(C(=O)N2CCN(CCO)CC2)n1`: the values for the Percent Effect in assay [1] and in assay [2] were 0.455% and 15.7%, respectively.

For the molecule `COc1ccc(CN2C[C@H](OCC3CCOCC3)[C@H]3COC[C@H]32)cc1`, the values for the Percent Effect in assay [1] and in assay [2] were -1.6% and 1.49%, respectively.

As to `CCc1nc(C2CCCN2Cc2nc(C3CC3)no2)no1` (configuration not stated), the Percent Effect in assay [1] was -4.58%; in assay [2], -6.89%.

Turning to `NC(=O)C(CNC(=O)Cc1ccc(F)cc1)Cc1ccc(F)cc1` (configuration not stated), the results for the Percent Effect in assay [1] and in assay [2] were -1.56% and -30.7%, respectively.

`CC(CNC(=O)N1CCN(c2cnccn2)CC1)Cc1cccs1` (configuration not stated): the figures for the Percent Effect in assay [1] and in assay [2] were 0.324% and -14.3%, respectively.

Consider `Cc1cccc(NC2CCN(C(=O)Nc3cc(F)cc(F)c3)CC2)n1`, for which the Percent Effect is -4.31% in assay [1] and -78.9% in assay [2].

For the molecule `CCc1c(C)sc(NC(=O)CN2CCN(CC)CC2)c1C(=O)OC`, the Percent Effect in assay [1] was -1.36%; in assay [2], -31.3%.
